Source: PubChem BioAssay (several laboratories)
This excerpt belongs to a sample that is enriched for hits.
Bead autofluor: flagged as autofluorescent in microsphere protease counterscreen; AID 624483; compound autofluorescence counterscreen, microsphere flow cytometry; active compounds read high; 360,000 tested, 3.1% active; fluorescence intensity (concentration not given with the values); in the data active = fluorescence intensity above about 16000; inconclusive = no clear call, values can overlap the other calls
BoNT A protease: inhibitors of Botulinum neurotoxin A light chain protease | multiplex microsphere protease substrate cleavage, flow cytometry | inhibition, % at 10 µM | 360,000 tested, 0.17% active; note: plate controls were buffer without enzyme for full effect and enzyme alone for no effect
BoNT-F LC inh: inhibitors of Botulinum neurotoxin F light chain protease. Multiplex microsphere protease cleavage assay, flow cytometry. inhibition, % at 10 µM. 360,000 tested, 0.22% active. AID 588497; in the data active = inhibition above about 35%, passing the limit was not always enough; inconclusive = no clear call, values can overlap the other calls; note: plate controls were buffer without enzyme for full effect and enzyme alone for no effect
TcdB GH inh: inhibitors of Clostridioides difficile toxin B glycohydrolase | 350,000 tested, 0.24% active | AID 652162 | TcdB glycohydrolase enzymatic assay, plate reader | inhibition, % at 9.99 µM; in the data active = inhibition above about 10%
Anthrax LF prot: inhibitors of Bacillus anthracis lethal factor protease; P15917; multiplex microsphere protease cleavage assay, LF; inhibition, % at 10 µM; 360,000 tested, 0.12% active; note: plate controls were buffer without enzyme for full effect and enzyme alone for no effect
* = called active by the depositor. Cut-off read from the data, not from the text of the source, unless noted: active = inhibition above about 30%; inconclusive = no clear call, values can overlap the other calls; inactive = below that.

How did CCN1C(=O)C(=Cc2cc(C)n(C3CC3)c2C)C(=O)N(CC)C1=S do in these assays?
Bead autofluor: 2840; BoNT A protease: 41*; BoNT-F LC inh: 8; Anthrax LF prot: 16

What do the screens show for `O=C(Nc1ccccn1)N1CCOCC1`?
Bead autofluor: 20658*; BoNT A protease: -3; BoNT-F LC inh: -5; Anthrax LF prot: 0

Results for Cc1ccc2nc(SCC(=O)c3cc(C)n(C)c3C)[nH]c2c1 ?
Bead autofluor: 2270; BoNT A protease: 0; BoNT-F LC inh: 2; Anthrax LF prot: -4

What do the screens show for `CC(C)Sc1nc(C(F)(F)F)cc(=O)n1-c1ccccc1`?
Bead autofluor: 20162*; BoNT A protease: inconclusive; BoNT-F LC inh: -1; Anthrax LF prot: 1

What do the screens show for `CC(C)C#Cc1cnc2c(c1)C(=O)N([C@@H](C)CO)C[C@@H](C)[C@H](CN(C)C(=O)c1cccc(F)c1)O2`?
TcdB GH inh: 1

What do the screens show for `CCC(=O)c1cn(Cc2ccccc2C#N)c2ccccc12`?
Bead autofluor: 23775*; BoNT A protease: -2; BoNT-F LC inh: -1; Anthrax LF prot: 0

What do the screens show for `O=C(CSc1ncn(-c2ccccc2)n1)Nc1nc2ccccc2s1`?
Bead autofluor: 22783*; BoNT A protease: 2; BoNT-F LC inh: 2; Anthrax LF prot: -2

How did O=C(CCn1c(=O)oc2ccccc21)NCCN1CCc2ccccc2C1 do in these assays?
Bead autofluor: 20382*; BoNT A protease: 1; BoNT-F LC inh: 5; Anthrax LF prot: 1

Results for S=c1[nH]nc(-c2ccccn2)n1/N=C/c1ccccc1 ?
Bead autofluor: 8984; BoNT A protease: -1; BoNT-F LC inh: -3; TcdB GH inh: 5; Anthrax LF prot: -3

How did O=C(NNc1ccccc1[N+](=O)[O-])Nc1ccccc1 do in these assays?
Bead autofluor: 20435*; BoNT A protease: inconclusive; BoNT-F LC inh: -1; TcdB GH inh: -1; Anthrax LF prot: 0

How did CCC(=O)Nc1ccccc1C(=O)OCc1ccc(C(=O)c2ccccc2)cc1 do in these assays?
Bead autofluor: 20219*; BoNT A protease: 8; BoNT-F LC inh: 9; Anthrax LF prot: -13

Results for CC1CN(c2nc3ccccc3nc2C(C#N)C(=O)OC2CCCCC2)CC(C)O1 (stereo unspecified) ?
Bead autofluor: 21164*; BoNT A protease: inconclusive; BoNT-F LC inh: 3; Anthrax LF prot: 16

What do the screens show for `Cc1cc(N2CCN(C)CC2)nc2ccc(NC(=O)CCC(=O)NCCC3=CCCCC3)cc12`?
Bead autofluor: 21266*; BoNT A protease: -2; BoNT-F LC inh: -6; Anthrax LF prot: -1

How did COCCSc1nnc(NC(=O)C2CCCCC2)s1 do in these assays?
Bead autofluor: 17088*; BoNT A protease: -1; BoNT-F LC inh: -2; Anthrax LF prot: -2

How did Cc1ccc(S(=O)(=O)N2C[C@H](O)COC[C@@H]3O[C@H](CC(=O)NCC4CCCCC4)CC[C@H]32)cc1 do in these assays?
TcdB GH inh: -1

What do the screens show for `CCCNC(=O)N1CC[C@@H]2[C@@H](CO)N(C)c3ccc(-c4ccccc4)cc3[C@@H]21`?
TcdB GH inh: 11*

How did O=C(NCCN1CCOCC1)c1noc2c1CCc1ccccc1-2 do in these assays?
Bead autofluor: 23180*; BoNT A protease: -3; BoNT-F LC inh: -2; TcdB GH inh: 0; Anthrax LF prot: 0

Results for CN(C)C(=O)[C@H]1[C@H](CO)[C@H]2Cn3c(ccc(-c4ccccc4F)c3=O)[C@H]2N1C(=O)c1cnccn1 ?
TcdB GH inh: 2

What do the screens show for `CCSc1nnc([C@H](Cc2ccccc2)NC(=O)OC(C)(C)C)o1`?
Bead autofluor: 23861*; BoNT A protease: 0; BoNT-F LC inh: -2; Anthrax LF prot: -1

Results for CC(=O)OCc1c(C(F)(F)F)nn(C)c1Sc1ccccc1 ?
Bead autofluor: 19824*; BoNT A protease: 1; BoNT-F LC inh: 1; Anthrax LF prot: -2

What do the screens show for `CCOc1cc(C2C(C#N)=C(N)OC(C)=C2C(C)=O)c(Br)c(Br)c1OC(C)C` (stereo unspecified)?
Bead autofluor: 21864*; BoNT A protease: 3; BoNT-F LC inh: 4; Anthrax LF prot: 0

How did CO[C@H]1CN(C)C(=O)c2ccc(NS(=O)(=O)C3CCCCC3)cc2OC[C@H](C)NC[C@@H]1C do in these assays?
TcdB GH inh: 1

Results for CC=Cc1ccc2n(c1=O)C[C@H]1[C@H](CO)[C@@H](C(=O)NCC)[C@@H]2N1C(=O)c1ccccc1 (mixture of isomers) ?
TcdB GH inh: 0

What do the screens show for `C=C(C)Cn1c(SCC(=O)O)nnc1-c1ccccc1`?
Bead autofluor: 9791; BoNT A protease: -1; BoNT-F LC inh: -9; TcdB GH inh: 2; Anthrax LF prot: -7
